# Screening results: PubChem, several laboratories
# This is a sample that favours compounds with a hit; in the whole collection about 3.2% have one here.
# TWEAK Fn14 block: blocks TWEAK-Fn14 interaction in a reporter cell assay. AID 1159606. inhibition, % at 10 µM. 2% of 360,000 active. TWEAK-stimulated Fn14 reporter cells, luciferase luminescence, 8 h; in the data active means inhibition above about 50%
# TROY NFkB inh: blocks TROY-dependent signaling in reporter cells | AID 1347056 | 0.98% of 360,000 active | Q293 LMP1-TROYcd NF-kB luciferase reporter, 4 h | inhibition, % at 10 µM;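 active means compounds whose plate-normalised and pattern-corrected inhibition of the luciferase reporter signal at the single screening dose is 50% or more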
# LGR2 inh: Drosophila LGR2 receptor signaling inhibition; HEK293 LGR2, CRE-luciferase, bursicon-stimulated, 4 h; inhibition, % at 9.99 µM; 0.35% of 380,000 active;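 active means drop in luminescence signal, shown as inhibition above about 50% in the replicate tests, limit read from the data, passing the limit was not always enough; inconclusive means probably only some replicates passing the limit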;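 further: agonist challenge used bursicon conditioned medium at about half maximal strength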
# EBV LMP1 NFkB: Epstein-Barr LMP1 NF-kappaB reporter inhibition | inhibition, % at 12.5 µM | LMP1-induced NF-kappaB luciferase reporter cells, luminescence | 0.69% of 350,000 active; in the data active means inhibition above about 41%; inconclusive means no clear call, values can overlap the other calls;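 further: 0% = neutral control wells and 100% = reference inhibitor control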
# EWS-Fli block: EWS/Fli transcriptional activity inhibition. inhibition, % at 12.6 µM. 0.67% of 350,000 active. A673 NR0B1-luciferase reporter, viability-normalised;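 active means mean inhibition of at least 50% after viability correction, with every replicate also passing that limit; inconclusive means mean reaches 50% but only one of two replicates passes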;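 further: firefly luciferase signal divided by Alamar Blue viability fluorescence both relative to DMSO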
# PAX8 reporter: lowers PAX8-driven luciferase in RMG-I cells. RMG-I TPO-luciferase reporter, SteadyGlo, 24 h. inhibition, % at 12.6 µM. 1.2% of 360,000 active. AID 652154;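 active means mean replicate inhibition at least 60% with every replicate also reaching 60%; inconclusive means only one of the two criteria is met; inactive means mean below 60% and not all replicates reaching 60%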;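 further: luciferase light reporting Pax8 driven TPO promoter activity; plate controls were median of neutral control wells for no effect and mitoxantrone controls for full effect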
# Active calls of the source: *; ? = inconclusive; . = not tested or not shown; ! = a repeat was not active.
SMILES,TWEAK Fn14 block,TROY NFkB inh,LGR2 inh,EBV LMP1 NFkB,EWS-Fli block,PAX8 reporter
COCC(=O)N(C)C[C@H]1Oc2ncc(-c3cccc(OC)c3)cc2C(=O)N([C@@H](C)CO)C[C@H]1C,.,.,-13,.,-6,.
CC1C/C(=C/c2ccncc2)C(=O)/C(=C/c2ccncc2)C1 (stereo not drawn),100*,66*,103*,92*,78*,85*
COc1ccc(S(=O)(=O)N(C)C[C@@H]2OCCCC[C@H](C)Oc3ccc(NS(=O)(=O)c4ccccc4)cc3C(=O)N([C@H](C)CO)C[C@H]2C)cc1,.,.,3,.,-34,76*
Cc1cc(Br)ccc1NC(=O)CNC(=O)Cn1ncc(Cl)c(Cl)c1=O,60*,28,74*,83*,27,9
S=C(N/N=C/c1ccc2ncccc2c1)Nc1cccnc1,56*,40,?,55*,41,-4
C[C@]12CC[C@@H]3c4ccc(OS(=O)(=O)O)cc4CC[C@H]3[C@@H]1CCC2=O,-23,-7,18,66*!,2,2
Cc1cc(C(=O)N/N=C/c2ccc(N(C)C)cc2)c2ccccc2n1,51*,54*,14,0,37,21
COc1cccc2cc(C(=O)N3CC(C)OC(C)C3)c(=O)oc12 (stereo not drawn),-2,-8,0,0,-26,22
CCN(C[C@@H]1[C@@H](c2ccccc2)[C@@H](CO)N1C(C)=O)C(=O)c1ccccn1,.,.,-1,.,-9,11
Cc1ccc(C(=O)/C=C/c2ccc3c(c2)OCO3)o1,2,-64,-56,-2,-88,.
COC(=O)C1=C(C)N(Cc2cccc(C(F)(F)F)c2)C(=NCC2CC2)NC1c1cccc(C(F)(F)F)c1 (stereo not drawn),.,.,46,.,45,89*
C[C@H]1CN([C@@H](C)CO)C(=O)Cc2cc(NC(=O)Nc3ccc(C(F)(F)F)cc3)ccc2O[C@@H]1CN(C)Cc1ccccc1,.,.,-33,.,-9,33
COc1cc2sc3ccc(C#CC4(O)CCCCC4)cc3c(=O)c2cc1OC,92*,84*,94*,-59,-10,-47
C[C@H]1CN([C@@H](C)CO)C(=O)c2cc(C#Cc3cccnc3)cnc2O[C@H]1CN(C)Cc1ccncc1,.,.,4,.,-13,5
O=C(Nc1cccc(Cl)c1)Nc1cnccn1,13,-6,7,-2,.,-26
CS(=O)(=O)N(CC(=O)N1CCN(c2cccc(Cl)c2)CC1)C1CCCCC1,67*,18,.,-1,.,.
O=C(C1CCCCC1)N1CC(=O)N2[C@@H](CO)[C@@H](c3ccc(C#Cc4cccc(F)c4)cc3)[C@@H]2C1,.,.,16,.,.,.
Cc1ccc(NC(=S)/C(C#N)=C2/Nc3ccccc3S2)cc1,39,41,-17,-3,-9,84*
COCC(=O)N1[C@H](CO)[C@@H]2c3ccccc3N(C(=O)c3ccncc3)C[C@@H]21,.,.,8,.,-1,-6
Nc1c(C(=O)NCCN2CCOCC2)c2nc3ccccc3nc2n1CCc1ccccc1,14,69*,.,15,.,.
COC(=O)C[C@@H]1C[C@@H]2c3cc(NC(=O)Nc4ccc(OC)cc4)ccc3O[C@@H]2[C@H](CO)O1,.,.,-6,.,3,3
C/C(=N\NC(=O)c1ccccc1Cl)c1ccccn1,-114,-78,-14,14,-22,2
O=C(Nc1ccccc1)N1CCCCN2[C@@H](CO)[C@@H](c3ccc(-c4ccccc4)cc3)[C@@H]2C1,.,.,27,.,65*,-5
COc1ccc(CN(C)C[C@H]2Oc3ccc(NC(=O)Cc4cn(C)c5ccccc45)cc3C(=O)N([C@@H](C)CO)C[C@H]2C)cc1,.,.,2,.,-7,5
CCC(=O)Nc1ccc2c(c1)OC[C@H](C)N(Cc1ccccc1C(=O)O)C[C@@H](C)[C@H](OC)CN(C)C2=O,.,.,3,.,-1,-1
SMILES,TWEAK Fn14 block,TROY NFkB inh,LGR2 inh,EBV LMP1 NFkB,EWS-Fli block,PAX8 reporter
C=CCn1c(-c2ccc(N)cc2)nc2ccccc21,-37,-37,-67,-40,-73,-162
C[C@@H]1CCCCO[C@H](CN(C)Cc2ccncc2)[C@H](C)CN([C@@H](C)CO)C(=O)c2cc(NC(=O)Nc3ccc(C(F)(F)F)cc3)ccc2O1,.,.,-5,.,34,92*
N#CCCN(C(=O)Nc1ccc(Cl)cc1)c1ccccc1,86*,-19,-5,0,.,.
COCC(=O)N1CC2(CCN(C(=O)c3cccnc3)CC2)c2c([nH]c3cc(OC)ccc23)[C@H]1CO,.,.,-22,.,-7,.
CCNC(=O)Nc1ccc2c(c1)C(=O)N(C)[C@H]1CC[C@H](CC(=O)Nc3ccccc3OC)O[C@@H]1CO2,.,.,-3,.,-12,.
C=CCN1C(=O)[C@]2(O[C@H](CCO)[C@@H]([Si](C)(C)c3ccc(OC)cc3)[C@@H]2C)c2cc(NC(=O)[C@H](C)O)ccc21,.,.,.,.,5,-5
Cc1cc(Nc2ccccc2)nn1C(=O)c1ccc(Br)cc1,53*,.,.,0,.,.
CCS(=O)(=O)N1Cc2ccccc2CC1C(=O)Nc1nnc(SCc2c(Cl)cccc2Cl)s1 (stereo not drawn),21,15,0,4,1,113*
COc1ccc(NC(=O)Nc2ccc3c(c2)[C@@H]2C[C@H](CC(=O)N4CCc5ccccc5C4)O[C@@H](CO)[C@@H]2O3)cc1,.,.,1,.,-2,-21
CC(=O)N(C)C[C@H]1Oc2ncc(C#CC(C)(C)O)cc2C(=O)N([C@@H](C)CO)C[C@H]1C,.,.,-13,.,-22,.
O=C(N/N=C/c1ccccc1Cl)c1n[nH]c2c1CCCC2,97*,74*,71*,19,14,77*
CCCNC(=O)N[C@@H]1CC[C@H](CC(=O)NCCc2ccccc2)O[C@H]1CO,.,.,13,.,-3,-7
CCCN1C[C@H](C)[C@H](OC)CN(C)C(=O)c2cc(NS(=O)(=O)c3ccccc3)ccc2OC[C@H]1C,.,.,-5,.,-13,-8
COc1ccc(/C(O)=C2/C(=O)C(=O)N(Cc3ccco3)C2c2cccs2)cc1 (stereo not drawn),-10,-37,.,-1,.,.
CCC(C)Nc1ccc(NC(C)CC)cc1 (stereo not drawn),69*,39,.,22,.,.
COc1ccccc1-c1ccc2c(c1)O[C@@H](CN(C)C)[C@@H](C)CN([C@@H](C)CO)S2(=O)=O,.,.,1,.,0,.
CCCC(=O)N1C[C@@H]2[C@H](c3ccccc31)[C@H](CO)N2Cc1cocn1,.,.,5,.,-3,-8
C[C@@H]1CN([C@@H](C)CO)C(=O)Cc2cc(NS(=O)(=O)c3cn(C)cn3)ccc2O[C@H]1CN(C)Cc1ccc(C(F)(F)F)cc1,.,.,-2,.,1,6
O=S(=O)(NCc1ccc(Cl)cc1)c1cccc2cccnc12,-17,10,4,-4,-11,-18
O=C(NNS(=O)(=O)c1ccc(F)cc1)c1ccc(S(=O)(=O)N2CCCCC2)cc1,2,-14,0,5,.,15
COc1cccc(/C=N/Nc2nccnc2Cl)c1O,65*,46,76*,72*,-40,?
Cc1cc(C)cc(Oc2ccc(-c3nnc(-c4ccccc4)o3)cc2[N+](=O)[O-])c1,101*,87*,.,5,3,19
Cc1cc(/C=N/NC(=O)c2cccs2)c(C)n1-c1ccccc1,80*,63*,.,17,.,-201
CS(=O)(=O)Nc1ccc(-c2cncc3nccn23)cc1,7,2,8,.,-3,6
CCCCC/C=C\C/C=C\C/C=C\CCCCC(=O)O,9,-30,.,53*,4,5
O=C(/C=C/c1ccc2c(c1)OCCCO2)c1ccccc1O,75*,56*,-14,-18,-35,-219
Cc1ccc(C(=O)NC(=C(Cl)Cl)S(=O)(=O)c2ccc(Cl)cc2)cc1,93*,27,20,-44,15,-2
